About 50,000 (12%) of roughly 420,000 compounds were called active. Entries that show only a call come without a potency. Not shown: some 26% with an inconclusive outcome. This is one part of a sample in which actives are shown more often than they occur. The call rests on the fitted dose curve; in most records, active means well fitted inhibition curve with a large enough effect; inconclusive means small, poorly fitted or top-dose-only effect; inactive means flat fitted curve, though single readings scatter.
Potency means the concentration at half of the fitted maximal effect.

A short description of the assay: qHTS for Inhibitors of human tyrosyl-DNA phosphodiesterase 1 (TDP1): qHTS in cells in presence of CPT. Further: nearly all actives have a fitted effect of over 55% in size. The settings on record: chicken DT40 Tdp1-/-;hTDP1 cells + 20 nM CPT, ATP luminescence, 48 h; series mostly up to 46.2 µM. The essentials:
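Cell growth measured by CellTiter-Glo luminescence after a minimum 48 h, 37 C compound exposure with 20 nM CPT in Tdp1-knockout DT40 cells stably expressing hTDP1, seeded 400/well; qHTS titration format.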
On the technique in general: Quantitative high-throughput screening tests each substance at several concentrations.
Regarding `CC1CCCN(c2cc3c(cc2F)c(=O)c(S(=O)(=O)c2cccc(Cl)c2)cn3Cc2ccccc2)C1` (configuration not stated), the Potency entry is “inactive”.
As for `Cc1cc(C(=O)COC(=O)CNC(=O)c2ccc(F)cc2)c(C)n1Cc1ccco1`, the entry is “inactive”.
With `CC(C)c1ccc(NS(=O)(=O)c2cn(C)c(=O)n(C)c2=O)cc1`, the Potency result is “inactive”.
Consider `OCc1ccc(OCCCOc2cccc3cccnc23)cc1`, for which the Potency result was “inactive”.
Consider `COCc1cc(=O)n2[nH]c(C)c(-c3ccccc3)c2n1`, for which the Potency entry is “inactive”.
For `O=C(COC(=O)c1ccccn1)NNC(=O)c1ccc([N+](=O)[O-])cc1`, the Potency result was “inactive”.
Turning to `CSc1cccc(NC(=O)CN2C(=O)COc3ccc(S(=O)(=O)N4CCOCC4)cc32)c1`, the Potency result was “inactive”.
As for `O=C(NNC(=O)c1cccc(S(=O)(=O)Nc2ccc(Cl)cc2)c1)c1ccc(=O)[nH]c1`, the entry is “inactive”.
Take `COCCSc1nnc(NC(=O)c2cc(OC)c(OC)cc2[N+](=O)[O-])s1`: the Potency entry was “inactive”.
For `O=C(CSc1nc2ccccc2s1)Nc1ccc(C(=O)O)cc1`, the Potency entry is “inactive”.
In the case of `CC(=O)c1ccc(N=C2SCCCN2C(=O)C2CCCCC2)cc1`, the Potency entry is “inactive”.
As to `CCOC(=O)CN1C(=O)C(O)(CC(=O)c2ccccn2)c2ccccc21` (configuration not stated), the Potency is 5.8 µM (active).
With `COc1ccc(CCNC(=O)c2ccc3c(c2)nc(C)n3-c2ccc(Br)cc2)cc1OC`, the Potency is 20.6 µM (active).
For `CC1CCN(C(=O)/C(=C\c2ccccc2F)NC(=O)c2ccccc2)CC1`, the Potency entry is “inactive”.
Turning to `Cc1ccc2nc(N3C(=O)C(O)=C(C(=O)c4ccco4)C3c3cccc(O)c3)sc2c1` (configuration not stated), the Potency result was “inactive”.
Next, `CN1CCN(/N=C/c2ccc(C#N)cc2)CC1`: “inactive”.
As to `O=C(NC1CC(=O)N(c2ccc(F)cc2)C1)c1cccs1` (configuration not stated), the Potency result was “inactive”.
In the case of `COc1ccc(-c2nn(-c3ccccc3)cc2/C=C\C(=O)N2CCOCC2)cc1[N+](=O)[O-]`, the Potency result is “inactive”.
As to `O=C(NCCCn1ccnc1)/C(=C\c1ccccc1F)NC(=O)c1ccccc1`, the Potency entry was “inactive”.
As to `Cc1cc2nnc(SCC(=O)N3CCN(c4ccccc4)CC3)n2c(N)n1`, the Potency entry was “inactive”.
As for `O/N=C(\C[n+]1ccccc1)c1ccc(Br)cc1`, the Potency entry was “inactive”.
In the case of `CCCc1nc2c([nH]1)C(c1cccnc1)C(C#N)=C(N)O2` (configuration not stated), the Potency result is “inactive”.
With `COc1ccc(OCC(=O)Nc2nnc(-c3ccco3)s2)cc1`, the Potency entry was “inactive”.
As to `Cc1ncoc1C(=O)N1CCCC(C(=O)c2ccc3c4c(cccc24)CC3)C1` (configuration not stated), the Potency is 18.4 µM (active).
As for `COc1ccc(Cl)cc1NC(=O)C1CC(=O)N(c2ccc(F)cc2)C1` (configuration not stated), the entry is “inactive”.
Regarding `N#Cc1c(NC(=O)c2ccc(N3CCOCC3)c([N+](=O)[O-])c2)sc2c1CCCC2`, the Potency entry is “inactive”.
As for `Cn1nccc1NC(=O)Nc1ccc(OC(F)(F)F)cc1`, the Potency result was “inactive”.
Turning to `Cc1ccc(C(CC(=O)O)Nc2nc(N3CCCCC3)nc(N3CCCCC3)n2)cc1` (configuration not stated), the Potency result was “inactive”.
Next, `CC1(c2ccccc2)NC(=O)N(CC(=O)N2CC(=O)Nc3ccccc32)C1=O` (configuration not stated): “inactive”; `CCOC(=O)C(Sc1ncc(C#N)c(N)n1)C(C)C` (configuration not stated): “inactive”; `COc1cc2c(cc1OC)C(COc1ccc(F)cc1)N(C(=O)c1ccccc1F)CC2` (configuration not stated): 18.4 µM (active).
Next, `CCOc1ccc(CCN2C(=O)C(=O)N([C@@H](CC(C)C)CN3CCC[C@H]3CN3C(=O)C(=O)NC[C@@H]3Cc3ccccc3)C[C@@H]2CC(C)C)cc1`: “inactive”.
As for `NNC(=O)c1ccc(COCC(F)(F)C(F)F)cc1`, the entry is “inactive”; as for `CN(C)CCNC(=O)c1[nH]nc2c1CCc1ccccc1-2`, “inactive”.
Regarding `CNc1cc(-c2c(OC)cccc2OC)ncn1`, the Potency entry is “inactive”.
With `CC(C)C(NC(=O)c1c(F)cccc1F)C(=O)NCc1ccncc1` (configuration not stated), the Potency result is “inactive”.
For `CN(C)c1ccc(/C=c2\[nH]c(=O)/c(=C/c3ccc(N(C)C)cc3)[nH]c2=O)cc1`, the Potency result is “inactive”.
For `CCOc1ccccc1NC(=O)CCc1ccc(C)o1`, the Potency entry is “inactive”.
Consider `Clc1cc(-c2ccc(/C=N/n3cnnc3)o2)ccc1Br`, for which the Potency result was “inactive”.
With `COc1ccc(CNC(=O)C2CCN(C(=O)c3ccco3)CC2)cc1`, the Potency entry was “inactive”.
Next, `CC1(C)C=Cc2c(ccc(C(=O)/C=C/c3ccccc3)c2O)O1`: 7.94 µM (active); `COc1cc(NC(=O)C2CC(c3ccccc3O)=NO2)c(OC)cc1Cl` (configuration not stated): “inactive”; `Oc1ccc(/C=N/Nc2nc(-c3ccccc3F)nc3ccccc23)c(O)c1`: 5.8 µM (active).
Next, `O=C(CN1C(=O)COc2ccc(Cl)cc21)N1CCOCC1`: “inactive”; `Cc1ccc(C(=O)Nc2cccc3ncccc23)cc1[N+](=O)[O-]`: “inactive”.
As for `CCOc1cccc(OCCCOc2cccc3cccnc23)c1`, the entry is “inactive”.
As for `COc1ccc(-c2oc3ncnc(NCCCO)c3c2-c2ccc(OC)cc2)cc1`, the Potency was 20.6 µM (active).
In the case of `CC1=C(C(=O)OC2CCCCC2)C(c2cccnc2)n2ncnc2N1` (configuration not stated), the Potency was 14.6 µM (active).
Take `CC(=O)NCCc1ccc(S(=O)(=O)Nc2ccc(C)c(S(=O)(=O)N3CCOCC3)c2)cc1`: the Potency result is “inactive”.
Regarding `CCC(C)CN1CCC(CO)(Cc2ccccc2Cl)CC1` (configuration not stated), the Potency entry was “inactive”.
Next, `COC(=O)C1CCN(C(=O)COC(=O)c2cc(S(=O)(=O)N3CCOCC3)ccc2C)CC1`: “inactive”; `COc1ccc(C(=O)c2oc3ccccc3c2NC(=O)COc2cccc(C)c2)cc1`: “inactive”.
Next, `Cc1ccc(CSc2ccc(S(=O)(=O)N3CCCCC3)cn2)cc1`: “inactive”; `CCCCN(C=O)c1c(CC)nc2c(OCc3ccccc3C(=O)OC)cccn12`: 13 µM (active); `COC(=O)[C@H](CC(C)C)NC(=O)N1CCCCC1C` (some centres not stated): “inactive”.
Turning to `COc1ccc(OCCCn2cccc2/C=C2/C(=N)N3OC(C)=CC3=NC2=O)cc1`, the Potency is 18.4 µM (active).
Turning to `O=C(NCc1ccncc1)C(=O)NCC1OCCN1S(=O)(=O)c1ccc(Br)cc1` (configuration not stated), the Potency result was “inactive”.
As for `CC1(C(=O)NS(=O)(=O)Cc2cccc(Cl)c2)CCN1C(=O)Cc1ccccc1` (configuration not stated), the Potency result was “inactive”.
As to `O=C(Nc1ccc(Cl)c(Cl)c1)N1CC=C(c2ccccc2)CC1`, the Potency is 23.1 µM (active).
For the compound `CCOc1ccc(C)cc1S(=O)(=O)NC1CCCCCC1`, the Potency result was “inactive”.
Regarding `CCOc1ccc(C2C(C(=O)O)c3ccccc3C(=O)N2CCN2CCOCC2)cc1` (configuration not stated), the Potency result is “inactive”.
Next, `CNC(=S)NNC(=O)c1cccn(Cc2ccccc2)c1=O`: “inactive”; `CCOc1ccc(CN2CCN(Cc3ccc4cc(F)ccc4n3)CC2CCO)cc1` (configuration not stated): “inactive”; `Cc1ccc(C(=O)Cc2nnc(C)s2)cc1`: “inactive”.
On to `C=CCO/N=C(\C)c1c(O)c(C)c(-c2ccccc2)n(-c2ccccc2)c1=O`, for which the Potency entry is “inactive”.
Turning to `Cc1ccccc1CNC(=O)C(=O)NCC(c1cccs1)S(=O)(=O)c1cccs1` (configuration not stated), the Potency is 13 µM (active).
On to `COc1cc(C(F)(F)F)nc2c(Br)c(C(C)(C)C)nn12`, for which the Potency result was “inactive”.
For the compound `CS(=O)(=O)Nc1ccccc1N=C(c1ccccc1)c1ccccc1`, the Potency entry is “inactive”.
As to `CCOc1ccc(NC(=O)CSc2c3c(nc4ccccc24)CCCC3)cc1`, the Potency was 16.4 µM (active).
Next, `COCCNC(=O)C1CCN(C(=O)C2CC(=O)N(c3ccc(C)cc3)C2)CC1` (configuration not stated): “inactive”; `CCN1CCN(C(=O)N[C@@H](C(=O)N[C@@H]2C(=O)N3C(C(=O)O)=C(CSc4nnnn4C)CS[C@H]23)c2ccc(O)cc2)C(=O)C1=O`: “inactive”.
For `Cc1ccc2[nH]c3c(=O)n(CC(=O)NCCc4ccc(Cl)cc4)ncc3c2c1`, the Potency entry is “inactive”.
Regarding `Cc1cc(C)n(CCC(=O)N2CCN(S(=O)(=O)c3ccc(C)c(C)c3)CC2)n1`, the Potency result is “inactive”.
As for `CCc1ccc(CNCc2c(C(=O)O)n(Cc3ccc(F)cc3Cl)c3cc(OC)ccc23)cc1`, the figure is 11.6 µM (active); as for `O=C(O)c1cnn2c(C(F)(F)F)cc(-c3ccccc3)nc12`, “inactive”.
As for `Cc1cc(Oc2ccccc2)nc(N2CCOCC2)n1`, the Potency result is “inactive”.
Next, `Brc1cccc[n+]1Cc1cccc(C[n+]2ccccc2Br)c1`: 12.6 µM (active); `CC(C)CN1CCNC(=O)C1CC(=O)N(C)CC1CCOCC1` (configuration not stated): “inactive”; `COc1ccc(CNS(=O)(=O)c2cc3c4c(c2)CCN4C(=O)CC3)cc1`: “inactive”.
Take `CCCCc1cc2c(s1)CCCC/C2=N/O`: the Potency result was “inactive”.
As to `CCOc1ccc(N(CC(=O)NC2CCCCCC2)S(=O)(=O)c2c(C)[nH]c(=O)[nH]c2=O)cc1`, the Potency result is “inactive”.
`O=C(N/N=C/c1ccccn1)c1ccc(S(=O)(=O)N2CCCCCC2)cc1`: the Potency entry was “inactive”.
As for `CC(=O)C(C)n1cnc2scc(-c3ccc(C)cc3)c2c1=O` (configuration not stated), the entry is “inactive”; as for `CCC(C)N1C(=O)S/C(=C/c2ccc(Sc3nc4ccccc4[nH]3)o2)C1=O` (configuration not stated), 14.6 µM (active).
On to `Cc1ccc(C)c(S(=O)(=O)N2CC(=O)Nc3ccccc32)c1`, for which the Potency entry was “inactive”.
Next, `O=C(CC1SC(N2CCCC2)=NC1=O)Nc1ccc(C(=O)NCCc2ccc(F)cc2)cc1` (configuration not stated): “inactive”; `Cc1ccc(S(=O)(=O)N2CCN(C(=O)CN3C(=O)NC(C)(c4ccc(Cl)cc4)C3=O)CC2)c(C)c1` (configuration not stated): 23.1 µM (active).
Next, `COc1ccccc1NC(=O)C(CC(=O)O)Cc1cc(C)cc(C)c1` (configuration not stated): “inactive”.
As for `CC(C)CNC(=O)C(=O)NCc1ccccc1`, the entry is “inactive”; as for `O=C(Nc1nnc(-c2ccccc2F)s1)c1ccccc1F`, “inactive”.
Take `CC1(C)[C@@H]2CC[C@@]1(C)[C@H](OC(=O)CSC#N)C2`: the Potency result is “inactive”.
Take `Cc1ccc2c(c1)N(CC(=O)NCCCN1CCCCC1)C(=O)c1cccnc1O2`: the Potency entry is “inactive”.
Consider `Cc1cc(Cl)ccc1NC(=S)N1CCC(C(N)=O)(N2CCCCC2)CC1`, for which the Potency result is “inactive”.
With `COc1ccc(NC(=O)C(c2ccccc2)N2Cc3ccccc3C2=O)cc1` (configuration not stated), the Potency entry was “inactive”.
For `CCC(Sc1nc2n[nH]c(C)c2c(=N)n1-c1ccccc1Cl)C(=O)N(CC)CC` (configuration not stated), the Potency is 18.4 µM (active).
With `NC(N)=N/N=C/c1ccc(OCc2ccc(Cl)cc2Cl)cc1`, the Potency is 25.9 µM (active).
With `Cc1ccc(N(CC(=O)NCC2CCCO2)C(=O)CNS(=O)(=O)c2ccc(Cl)cc2)cc1` (configuration not stated), the Potency entry was “inactive”.
Turning to `COc1ccc(/C=N/NC(=O)c2ccc(Cl)cc2)cc1COC(C)=O`, the Potency entry was “inactive”.
Next, `CCNS(=O)(=O)c1ccc(CCC(=O)N2CCN(c3ccc(OC)cc3)CC2)cc1`: “inactive”; `O=C(CN1CCN(C(=O)c2ccco2)CC1)Nc1ccc2c(c1)OCO2`: “inactive”; `COc1ccc(F)cc1C(=O)COC(=O)c1n[nH]c(=O)c2ccccc12`: “inactive”.
`CSCCC(NC(=O)c1ccccc1)C(=O)N1CCCCCCC1` (configuration not stated): the Potency entry was “inactive”.

Values taken from PubChem BioAssay AID686979 (National Center for Advancing Translational Sciences (NCATS), 2013).
